Results on 18 molecules are retold here after PubChem BioAssay (NCATS).

Values joined by “and” are separate entries in the source; they are usually repeats but may differ in a detail not shown here. Equal entries are not always repeated. Inconclusive results are not listed. Active and inactive are the calls of the source. Calls follow the shape of the full dose curve.

A short description of experiment [1]: Primary qHTS for inhibitors of SARS-S pseudo-typed particle cell entry (AID 1479145). Also: nearly all actives have a fitted effect of over 45% in size. As to activity change, negative = inhibition: % is scaled to controls: 0 for no effect and ±100 for the full control effect. As to conditions: outcome: dose series up to 57.1 µM unless noted. (In general: qHTS replaces the single test concentration by a dilution series.)
Experiment [2] in a line: Primary qHTS for Huh7 cytotoxicity: counterscreen for inhibitors of MERS-S pseudotyped particle cell entry (AID 1479147). As to activity change, negative = cytotoxicity: % is scaled to controls: 0 for no effect and ±100 for the full control effect. As to conditions: outcome: dose series up to 57.1 µM unless noted.
Experiment [3] in a line: Primary qHTS for inhibitors of MERS-S pseudo-typed particle cell entry (AID 1479149). Also: nearly all actives have a fitted effect of over 60% in size. As to conditions: outcome: dose series up to 57.1 µM unless noted.
Experiment [4] is described as follows: Primary qHTS for Vero E6 cytotoxicity: counterscreen for inhibitors of SARS-S pseudo-typed particle cell entry (AID 1479150). As to activity change, negative = cytotoxicity: % is scaled to controls: 0 for no effect and ±100 for the full control effect. The following applies: outcome: dose series up to 57.1 µM unless noted.
Experiment [5] is described as follows: Cytotoxicity counterscreen for inhibitors of SARS-CoV-2 cell entry (AID 1645845). Also: nearly all actives have a fitted effect of over 50% in size. As to activity change, negative = cytotoxicity: % is scaled to controls: 0 for no effect and ±100 for the full control effect. The following applies: outcome: dose series up to 57.1 µM unless noted. Summed up: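 HEK293-ACE2 cells (Expi293F stably expressing human ACE2) seeded overnight, then compound for 1 h plus 48 h at 37C. Viability as ATP content by luminescence; normalized to wells with cells and media-only wells.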

Experiment [6] in a line: Primary qHTS to identify inhibitors of SARS-CoV-2 cell entry (AID 1645846). Also: nearly all actives have a fitted effect of over 45% in size. As to conditions: SARS-CoV-2 pseudovirus cell entry assay, luminescence; activity change, negative = inhibition: at 57.1 µM (top of the series) unless noted. The essentials:
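Luminescence readout (Bright-Glo luciferase) 48 h after pseudoparticle addition. HEK293-ACE2 cells, 1500/well; compound pre-incubation 1 h; Normalized to spike PP and bald PP.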

For the molecule `NC[C@@H]1O[C@H](O[C@H]2[C@@H](O)[C@H](O[C@@H]3[C@@H](O)[C@H](N)C[C@H](N)[C@H]3O[C@H]3O[C@H](CO)[C@@H](O)[C@H](O)[C@H]3N)O[C@@H]2CO)[C@H](N)[C@@H](O)[C@@H]1O`, in experiment [1], the activity change, negative = inhibition is -8.64% [at 0.573 µM] (inactive). The outcome in experiment [2] was “inactive [at 0.573 µM]”; in experiment [3], “inactive [at 0.573 µM]”; in experiment [6], “inactive [at 0.702 µM]”. For the same molecule, the results for the activity change, negative = cytotoxicity in experiment [4] and in experiment [5] were -20.5% [at 0.573 µM] (inactive) and -2.38% [at 0.702 µM] (inactive), respectively.
Consider `CSCC[C@H](N)C(=O)O`, for which the Potency entry in experiment [1], in experiment [2], in experiment [3], in experiment [4], in experiment [5] and in experiment [6] was “inactive” in each case.
With `CN[C@H]1C(=O)N[C@@H]2Cc3ccc(cc3)Oc3cc4cc(c3O[C@@H]3O[C@H](C(=O)O)[C@@H](O)[C@H](O)[C@H]3NC(=O)CCCCCCCCC(C)C)Oc3ccc(cc3Cl)[C@@H](O)[C@@H]3NC(=O)[C@H](NC(=O)[C@@H]4NC(=O)[C@@H](NC2=O)c2cc(cc(O)c2Cl)Oc2cc1ccc2O)c1ccc(O)c(c1)-c1c(O[C@H]2O[C@H](CO)[C@@H](O)[C@H](O)[C@@H]2O)cc(O)cc1[C@@H](C(=O)NCCCN(C)C)NC3=O`, the Potency result in experiment [1], in experiment [2], in experiment [3], in experiment [4] and in experiment [5] was “inactive” in each case. The activity change, negative = inhibition in experiment [6] was determined as 0.0393% [at 27.1 µM].
For `CCCN(CC)C(CC)C(=O)Nc1c(C)cccc1C` (stereo not drawn), the Potency entry in experiment [1], in experiment [2], in experiment [3], in experiment [4] and in experiment [5] was “inactive” in each case. Moreover, the activity change, negative = inhibition in experiment [6] was -22.8%.
As for `COCC1=C(C(=O)O)N2C(=O)[C@@H](NC(=O)/C(=N\OC)c3csc(N)n3)[C@H]2SC1`, the Potency entry in experiment [1], in experiment [2], in experiment [3], in experiment [4] and in experiment [5] was “inactive” in each case. For the same molecule, the activity change, negative = inhibition in experiment [6] is -16.5%.
For `CCN1CCN(C(=O)N[C@@H](C(=O)N[C@]2(OC)C(=O)N3C(C(=O)O)=C(CSc4nnnn4C)CS[C@@H]32)[C@H](C)O)C(=O)C1=O`, the Potency result in experiment [1], in experiment [2], in experiment [3], in experiment [4] and in experiment [5] was “inactive” in each case. Further, in experiment [6], the activity change, negative = inhibition is -16.3%.
Regarding `CC(C)(CO)[C@@H](O)C(=O)NCCC(=O)NCCSSCCNC(=O)CCNC(=O)[C@H](O)C(C)(C)CO`, the Potency result in experiment [1], in experiment [2], in experiment [3], in experiment [4] and in experiment [5] was “inactive” throughout. Further, the activity change, negative = inhibition in experiment [6] is -13.3%.
As for `C=C1CC2C3CCC4=CC(=O)C=C[C@]4(C)[C@@]3(F)[C@@H](O)C[C@]2(C)[C@@]1(O)C(=O)COC(C)=O` (stereo partly drawn), the Potency entry in experiment [1], in experiment [2], in experiment [3], in experiment [4], in experiment [5] and in experiment [6] was “inactive” throughout.
In the case of `OC[C@H]1OC(O)C[C@@H](O)[C@@H]1O` (stereo partly drawn), the Potency entry in experiment [1], in experiment [2], in experiment [3], in experiment [4] and in experiment [5] was “inactive” in each case. Besides, the activity change, negative = inhibition in experiment [6] is -11.1%.
`CN(C(=O)CO)c1c(I)c(C(=O)NCC(O)CO)c(I)c(C(=O)NCC(O)CO)c1I` (stereo not drawn): the Potency result in experiment [1], in experiment [2], in experiment [3], in experiment [4] and in experiment [5] was “inactive” throughout. Further, the activity change, negative = inhibition in experiment [6] is -14.3%.
As for `NCCCC[C@H](N)C(=O)O`, the outcome in experiment [1] is “inactive [at 0.573 µM]”; in experiment [2], “inactive [at 0.573 µM]”; in experiment [3], “inactive [at 0.573 µM]”; in experiment [6] it was “inactive [at 0.702 µM]”. Moreover, the activity change, negative = cytotoxicity in experiment [4] is 2.08% [at 0.573 µM] (inactive); in experiment [5], 2.36% [at 0.702 µM] (inactive).
In the case of `C[S+](CC[C@H](N)C(=O)O)C[C@H]1O[C@@H](n2cnc3c(N)ncnc32)[C@H](O)[C@H]1O` (stereo partly drawn), the Potency result in experiment [1], in experiment [2], in experiment [3], in experiment [4], in experiment [5] and in experiment [6] was “inactive” in each case.
In the case of `O=C(CCc1ccc(O)cc1)c1c(O)cc(O)cc1O[C@@H]1O[C@H](CO)[C@@H](O)[C@H](O)[C@H]1O`, the Potency entry in experiment [1], in experiment [2], in experiment [3], in experiment [4] and in experiment [5] was “inactive” throughout. In addition, in experiment [6], the activity change, negative = inhibition is 0.14% and -17.3%.
With `CC(OC(=O)OC1CCCCC1)OC(=O)C1=C(CSc2nnnn2CCN(C)C)CS[C@@H]2[C@H](NC(=O)Cc3csc(N)n3)C(=O)N12` (stereo partly drawn), the Potency result in experiment [1], in experiment [2], in experiment [3], in experiment [4] and in experiment [5] was “inactive” in each case. Also, in experiment [6], the activity change, negative = inhibition was -37%.
As for `OC[C@@H](O)C(O)[C@H](O)CO`, the Potency result in experiment [1], in experiment [2], in experiment [3], in experiment [4] and in experiment [5] was “inactive” each time. Also, in experiment [6], the activity change, negative = inhibition turned out to be 2.94%.
Turning to `Cc1cccc(C)c1NC(=O)C1CCCCN1C` (stereo not drawn), the Potency result in experiment [1], in experiment [2], in experiment [3], in experiment [4] and in experiment [5] was “inactive” in each case. In addition, the activity change, negative = inhibition in experiment [6] is -22.7%.
Turning to `CC(Oc1ccccc1)C(=O)N[C@@H]1C(=O)N2[C@@H]1SC(C)(C)[C@@H]2C(=O)O` (stereo partly drawn), the Potency entry in experiment [1], in experiment [2], in experiment [3], in experiment [4] and in experiment [5] was “inactive” each time. Also, the activity change, negative = inhibition in experiment [6] is -18.1%.
On to `N#C[C@@H]1CCCN1C(=O)CNC12CC3CC(CC(O)(C3)C1)C2`, for which the Potency entry in experiment [1], in experiment [2], in experiment [3], in experiment [4], in experiment [5] and in experiment [6] was “inactive” each time.
